This is an account of results in PubChem BioAssay (NCI).

Among the test systems are SK-MEL-2 melanoma; EKVX NSCLC; UO-31 renal; TK-10 renal; ACHN renal; CAKI-1 renal; A498 renal; CCRF-CEM leukemia; MOLT-4 leukemia; SR leukemia; RPMI-8226 leukemia; OVCAR-8 ovarian; OVCAR-5 ovarian; SK-OV-3 ovarian; IGROV1 ovarian; OVCAR-3 ovarian; HS 578T breast; NCI/ADR-RES ovarian; SN12C renal; OVCAR-4 ovarian.
Common to all, as to assay: NCI-60 one-dose screen, 48 h (100 = growth as untreated, 0 = no growth, -100 = all killed)
Common to all, as to settings: 10 µM unless noted

Each structure is given as a SMILES string. The panel holds about 83,000 compounds, 20% with a hit somewhere; the sample as a whole holds those more often.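 The endpoint reported here, percent growth, reads 100 for growth as untreated, 0 for no net growth and -100 for all cells dead.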 Values without a mark were called inactive. Calls of active or inactive are those of the source. Rule for the calls: active = growth percent below 10; inactive = the rest.

With `c1ccc([P+](CCCc2n(Cc3ccc4ccccc4c3)c3ccccc3[n+]2Cc2ccc3ccccc3c2)(c2ccccc2)c2ccccc2)cc1`, the growth in the test with SK-MEL-2 melanoma was 100%; in the test on EKVX NSCLC, 59.4%; in the test on UO-31 renal, 61.2%; in the test on TK-10 renal it was 89.2%; with ACHN renal, 81.4%; in the test with CAKI-1 renal, 79.9%. In addition, the growth was 67.2% with A498 renal; 43.2% with CCRF-CEM leukemia; 57.6% in the test on MOLT-4 leukemia; 30.8% in the test on SR leukemia; 6.9% (active) in the test with RPMI-8226 leukemia; 70.2% in the test with OVCAR-8 ovarian. For the same compound, the growth was 60.1% in the test on OVCAR-5 ovarian; 84.5% with SK-OV-3 ovarian; 20.8% in the test with IGROV1 ovarian; 75.8% with OVCAR-3 ovarian; 68.6% in the test with HS 578T breast; 83.7% in the test with NCI/ADR-RES ovarian.
`O=C(/C=C/C12c3ccccc3C(c3ccccc31)C1C(=O)NC(=O)C12)c1ccc(Cl)cc1` (centres undefined): the growth with SK-MEL-2 melanoma is -7.61% (active); in the test with EKVX NSCLC it was 17.8%; in the test on SN12C renal, -14.4% (active); with TK-10 renal, 12.6%; with ACHN renal, -44.8% (active); in the test on CAKI-1 renal, 33.6%. Further, the growth in the test with CCRF-CEM leukemia was 11.5%; with MOLT-4 leukemia, 11.1%; in the test on RPMI-8226 leukemia, -10.1% (active); in the test on OVCAR-8 ovarian, 16%; in the test on OVCAR-5 ovarian it was -2.53% (active); in the test with OVCAR-4 ovarian it was 30.4%. In addition, the growth is -38.6% (active) in the test with IGROV1 ovarian, -57.8% (active) in the test on OVCAR-3 ovarian, 11.6% with HS 578T breast and 4.42% (active) with NCI/ADR-RES ovarian.
As for `CN(C)S(=O)(=O)n1cnc([C@@H]2[C@@H]3C(=O)OC[C@@H]3C[C@]23N=CN(Cc2ccccc2)C3=O)c1`, the growth in the test on SK-MEL-2 melanoma is 176%; in the test with EKVX NSCLC, 111%; in the test with SN12C renal, 104%; with TK-10 renal, 112%; in the test with ACHN renal, 102%; with CAKI-1 renal it was 97.3%. Also, the growth in the test on A498 renal is 99.5%; with CCRF-CEM leukemia, 125%; in the test with MOLT-4 leukemia it was 20.7%; in the test on RPMI-8226 leukemia, -8.51% (active); in the test on OVCAR-8 ovarian, 107%; in the test with OVCAR-5 ovarian, 96.7%. The growth with OVCAR-4 ovarian was 79.6%; with SK-OV-3 ovarian it was 107%; in the test with IGROV1 ovarian it was 113%; in the test with OVCAR-3 ovarian it was 105%; in the test with HS 578T breast, 100%; in the test on NCI/ADR-RES ovarian it was 102%.
`COc1ccc2c(c1)/C(=C\c1sc(=S)[nH]c1O)C(C(=O)O)=N2`: the growth in the test with SK-MEL-2 melanoma is 99.4%; in the test on EKVX NSCLC, 93.6%; with SN12C renal, 100%; with TK-10 renal, 108%; in the test on ACHN renal, 99.8%; in the test on CAKI-1 renal it was 86.2%. Besides, the growth was 95.7% with CCRF-CEM leukemia; 103% in the test with MOLT-4 leukemia; 110% with SR leukemia; 101% with RPMI-8226 leukemia; 101% in the test on OVCAR-5 ovarian; 101% with OVCAR-4 ovarian. Further, the growth in the test with IGROV1 ovarian is 107%; in the test with OVCAR-3 ovarian it was 98.8%; in the test with HS 578T breast, 94%; in the test on NCI/ADR-RES ovarian, 102%.
On to `OC(c1cccc(OCc2ccccc2)c1)c1nnc(-c2ccccc2)o1` (centres undefined), for which the growth in the test on SK-MEL-2 melanoma was 100%; in the test with EKVX NSCLC, 77.3%; in the test on SN12C renal, 92.8%; with TK-10 renal, 143%; in the test on ACHN renal it was 92.6%; with CAKI-1 renal, 95.2%. Moreover, the growth is 102% in the test on A498 renal; 105% in the test with MOLT-4 leukemia; 92.8% with SR leukemia; 57.8% in the test with RPMI-8226 leukemia; 95.9% in the test with OVCAR-8 ovarian; 102% in the test on OVCAR-5 ovarian. Besides, the growth is 87.1% in the test on OVCAR-4 ovarian; 106% in the test with SK-OV-3 ovarian; 91.7% in the test with IGROV1 ovarian; 104% in the test on OVCAR-3 ovarian; 96.9% in the test on HS 578T breast; 89.7% in the test with NCI/ADR-RES ovarian.
As for `O=c1[nH]c(=O)n(C2CC(O)C(CO)O2)cc1CO` (centres undefined), the growth in the test on SK-MEL-2 melanoma is 53.5%; with EKVX NSCLC, 98.8%; in the test on SN12C renal, 76.2%; in the test with TK-10 renal it was 90.5%; in the test on ACHN renal, 101%; with CAKI-1 renal, 86.3%. The growth in the test on MOLT-4 leukemia was 87.7%; in the test with RPMI-8226 leukemia, 98.9%; in the test with OVCAR-8 ovarian, 99.9%; in the test with OVCAR-5 ovarian, 29.7%; in the test with OVCAR-4 ovarian, 107%; in the test on SK-OV-3 ovarian, 107%. For the same compound, the growth is 124% with IGROV1 ovarian, 113% with OVCAR-3 ovarian and 4.34% (active) with NCI/ADR-RES ovarian.
As to `O=[N+]([O-])c1ccc(-c2cc3c(Nc4ccc(Cl)c(C(F)(F)F)c4)ncnc3s2)cc1`, the growth was -4.98% (active) with SK-MEL-2 melanoma; 7.59% (active) in the test on EKVX NSCLC; 2.43% (active) in the test on SN12C renal; 9.44% (active) with TK-10 renal; 4.57% (active) in the test with ACHN renal; -13% (active) with A498 renal. Further, the growth with CCRF-CEM leukemia was 17.5%; with SR leukemia, 17%; with OVCAR-8 ovarian it was 10.1%; in the test with OVCAR-5 ovarian, 26.6%; in the test on OVCAR-4 ovarian, 11.1%; with SK-OV-3 ovarian it was -11.5% (active). The growth in the test with IGROV1 ovarian is 38%; with OVCAR-3 ovarian, 5.57% (active); with HS 578T breast it was 37.9%; in the test with NCI/ADR-RES ovarian, 2.94% (active).
Take `O=[N+]([O-])c1ccccc1C(O)Cc1ccc2ccccc2n1` (centres undefined): the growth is 108% with SK-MEL-2 melanoma; 83.8% in the test on EKVX NSCLC; 95.2% in the test with SN12C renal; 148% in the test on TK-10 renal; 85.9% in the test with ACHN renal; 88% in the test on CAKI-1 renal. Moreover, the growth in the test with A498 renal is 68%; with CCRF-CEM leukemia it was -50.2% (active); in the test on MOLT-4 leukemia, -6.33% (active); with SR leukemia, 95.6%; with RPMI-8226 leukemia it was 95.1%; in the test on OVCAR-8 ovarian, 97.2%. In addition, the growth in the test with OVCAR-5 ovarian is 91.1%; in the test on OVCAR-4 ovarian it was 92.8%; in the test with SK-OV-3 ovarian, 84.9%; with IGROV1 ovarian it was 80.5%; with OVCAR-3 ovarian, 93.2%; in the test on HS 578T breast it was 98.9%. In the test with NCI/ADR-RES ovarian, the growth was 93%.
`CCN1CCN(c2ccc(Nc3cc(-c4cccnc4Nc4c(Cl)c(OC)cc(OC)c4Cl)ncn3)cc2)CC1`: the growth is 74.9% in the test on SK-MEL-2 melanoma; 87.4% with EKVX NSCLC; 52.8% in the test on UO-31 renal; 68.1% in the test with TK-10 renal; 42.6% in the test on ACHN renal; 48.5% with CAKI-1 renal. Moreover, the growth with A498 renal is 21.8%; in the test on CCRF-CEM leukemia, 31.6%; with MOLT-4 leukemia, 9.51% (active); with RPMI-8226 leukemia, 64.1%; in the test with OVCAR-8 ovarian, 69.2%; in the test on OVCAR-5 ovarian, 92.4%. Besides, the growth in the test with OVCAR-4 ovarian was 48.8%; in the test with SK-OV-3 ovarian, 72.7%; in the test on IGROV1 ovarian, 57.4%; in the test with OVCAR-3 ovarian it was 88.9%; in the test with HS 578T breast, 51.8%; in the test with NCI/ADR-RES ovarian, 75.8%.
